The values that follow come from PubChem BioAssay.

Assay [1] in a line: hESC survival regulators, cell-based (AID 493140).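 Further: cells exposed to compounds for four days before counting.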 Particulars: human embryonic stem cell survival screen; stronger effect = higher value.
A short description of assay [2]: Cy5 fluorescence interference with SSB-bound oligo, artefact control for HCV NS3 helicase inhibitor project, biochemical, NIH Clinical Collection, E. coli SSB (AID 743268).
Assay [3] deals with Hepatitis C virus NS3 helicase. Briefly: HCV NS3 helicase inhibitors, primary screen, biochemical, fluorescence polarization, NIH Clinical Collection (AID 743270). To be noted: NS3 helicase binding to Cy5-dT15 DNA, stronger effect = higher value, concentration not given here.
Assay [4] addresses Single-stranded DNA-binding protein (Escherichia coli (strain K12)) (UniProt P0AGE0). The assay is described as follows: E. coli SSB displacement from DNA, counter-screen for HCV NS3 helicase inhibitor project, biochemical, fluorescence polarization, NIH Clinical Collection (AID 743271; in the data active means inhibition above about 28%). To be noted: stronger effect = higher value, concentration not given here.
Assay [5] in a line: fluorescence interference in NS3h assay format, artefact control for HCV NS3 helicase inhibitor project, biochemical, NIH Clinical Collection (AID 743272).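 Further: HCV NS3 helicase with a Cy5 labelled single stranded DNA probe.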 Particulars: fluorescence interference counterscreen, stronger effect = lower value.
Assay [6] is described as follows: modulation of C. elegans fzo-1 (AID 1259413).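 Further: fzo-1 mutant C. elegans worms in liquid wells.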 Particulars: C. elegans fzo-1 modulator screen, mean read-out; stronger effect = higher value.
Assay [7] can be described thus: viability rescue of complex I mutant cybrids, primary screen, cell-based, galactose medium, ATP luminescence (AID 1645843;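 active means z-score of at least 1.8 in each of two replicates, scored against plate mean and spread of sample wells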;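 further: positive z means more ATP and so rescue of galactose-driven cybrid death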). Particulars: complex I mutant cybrid cells, 72 h, stronger effect = higher value.
Assay [8] has as its system F380Y/beta1. The assay is described as follows: modulators of BK channel variants, profiling panel, selectivity assay, cell-based, U2OS BacMam, thallium flux, beta subunits (AID 1259406;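 active means thallium flux through the channel raised or lowered by more than 3 SD from vehicle-only wells, actives on both sides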;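 further: initial slope of Thallos dye fluorescence rise after thallium is added; log ratio against the mean of 0.3% DMSO vehicle wells on the same plate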). Particulars: at 30 µM.
Assay [9] relates to F380Y/beta4. Described as above. To be noted: at 30 µM.
In assay [10] the test system is R275C/beta4. The assay is described as above. Particulars: at 30 µM.
The test system of assay [11] is R275C/Slo1WT/beta2. Described as above. To be noted: at 30 µM.
A short description of assay [12]: polyglutamine-triggered caspase-3 activation inhibitors, cell-based (AID 1583). Particulars: polyglutamine-induced caspase-3 activation, cell assay; stronger effect = higher value;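 tested at 10 µM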.
The nature of assay [13]: suppressors of polyQ aggregation in yeast, 75Q-TubU reporter (AID 1593). Particulars: Yeast 75Q polyglutamine aggregation reporter.
Assay [14] can be described thus: rescue of polyQ-huntingtin neuronal dysfunction in worms, whole organism, C. elegans mechanosensory neurons, N-terminal huntingtin (AID 1599). Particulars: touch response, stronger effect = higher value.
A short description of assay [15]: inhibitors of mitochondrial cytochrome c release, biochemical, purified mitochondria (AID 1603).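 Further: mouse liver mitochondria challenged with calcium chloride; signal normalized to the plate average as 100%.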 Particulars: stronger effect = lower value.
Assay [16] in a line: inhibitors of polyQ protein aggregation (AID 1604). To be noted: polyglutamine-induced protein aggregation inhibition assay; stronger effect = higher value; tested at 2.5 µM.
A short description of assay [17]: enhancers of glutamate uptake in motor neurons, MN-1 cell line (AID 1612).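 Further: tested at 1 µM final; 0% = mean of DMSO vehicle wells on each plate; positive means more glutamate uptake than control and negative means less.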 Particulars: MN-1 motor neuron cells, stronger effect = higher value.
Assay [18] is described as follows: suppressors of polyglutamine aggregation in yeast, 75Q-TubH (AID 1616). Particulars: S. cerevisiae 75Q-TubH polyglutamine aggregation suppression; stronger effect = higher value.
The nature of assay [19]: liver-stage malaria parasite growth inhibition, primary screen, cell-based, HepG2, luciferase luminescence, HepG2 viability (AID 624349; in the data active means parasite load remaining mostly below about 12%, no sharp cut-off; inactive means mostly above about 10%;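 further: 100% = mean of DMSO negative control wells on the same plate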). To be noted: P. berghei liver stage in HepG2, luciferase luminescence, concentration not given here; parasite load remaining: stronger effect = lower value; viability: measured here: HepG2 viability without parasites.

Molecules are shown by their SMILES. Where “and” joins values, the source holds several entries; their conditions need not be identical. Equal values may be shown once. For part of these data: Potency and affinity values are given separately. Calls of active or inactive are those of the source. Unless noted, how the calls were made is not given here.

As to `C[C@]12CCC(=O)C=C1CC[C@@H]1[C@@H]2[C@@H](O)C[C@@]2(C)[C@H]1CC[C@]2(O)C(=O)CO`, the survival in assay [1] is 5.5 (inactive). For the same compound, the fluorescence ratio was 0.95 (inactive) in [2] and 0.93 (inactive) in [5]. The inhibition was 0.45% (inactive) in assay [3] and 5.62% (inactive) in assay [4]. Moreover, the mean signal in assay [6] was 278 (inactive). Moreover, in [7], the z-score was 0.565 (inactive) and 0.385 (inactive) and -0.22 (inactive). In addition, the log fold change Tl+ flux was 0.0243 (inactive) in assay [8], 0.00205 (inactive) in assay [9], -0.0399 (inactive) in assay [10] and 0.0266 (inactive) in assay [11].
As to `Nc1nc2ncc(CNc3ccc(C(=O)N[C@@H](CCC(=O)O)C(=O)O)cc3)nc2c(=O)[nH]1`, the results for the inhibition in [12], in [3] and in assay [4] were 15.9%, -2.27% (inactive) and 11% (inactive), respectively. Also, the score in assay [13] is 1.02. The compound further yielded a rescue above control in assay [14] of -0.86. Besides, in [15], the cytochrome c release ratio was 1.08. Besides, in assay [16], the inhibition of aggregation was determined as 77.8%. Moreover, the glutamate uptake change in assay [17] turned out to be 0.74%. The same compound came in with an aggregation suppression score in assay [18] of 1.14. The fluorescence ratio in [2] was 0.95 (inactive); in [5] it was 0.92 (inactive). For the same compound, the mean signal in [6] was 246 (inactive). In addition, the z-score in [7] was -0.64 (inactive). For the same compound, the log fold change Tl+ flux in [8] was -0.0026 (inactive); in assay [9], 0.025 (inactive); in assay [10], -0.0613 (inactive); in assay [11], -0.0318 (inactive).
For `CC(=O)[C@H]1CC[C@H]2[C@@H]3C[C@H](C)C4=CC(=O)CC[C@]4(C)[C@H]3[C@@H](O)C[C@]12C`, in assay [1], the survival is 6.42 (inactive). The parasite load remaining in assay [19] was 57.6% (inactive) and 67.9% (inactive). In addition, in assay [19], the viability is 84.9% and 91.5%. The fluorescence ratio in [2] was 0.93 (inactive); in assay [5], 0.99 (inactive). Further, the results for the inhibition in assay [3] and in [4] were -0.45% (inactive) and 0.29% (inactive), respectively. In assay [6], the mean signal was 277 (inactive). Also, in assay [7], the z-score is -0.825 (inactive). Moreover, the log fold change Tl+ flux was -0.00433 (inactive) in assay [8], -0.0204 (inactive) in assay [9], -0.0699 (inactive) in [10] and -0.105 (inactive) in assay [11].
For the compound `O[C@@H](c1cc(C(F)(F)F)nc2c(C(F)(F)F)cccc12)[C@H]1CCCCN1`, the parasite load remaining in [19] is -2.37% (inactive). Also, the viability in [19] was 0.505%. Also, the fluorescence ratio in [2] is 1.04 (inactive); in assay [5], 0.96 (inactive). The inhibition in assay [3] was -7.73% (inactive); in [4], -2% (inactive). Also, the mean signal in [6] is 213 (inactive). In assay [7], the z-score was -1.5 (inactive). Also, the log fold change Tl+ flux was 0.529 (active) in assay [8], 0.648 (active) in [9], 0.803 (active) in assay [10] and 0.107 (inactive) in assay [11].
On to `O=C1[C@H](CC[C@H](O)c2ccc(F)cc2)[C@@H](c2ccc(O)cc2)N1c1ccc(F)cc1`, for which the parasite load remaining in assay [19] was 62.8% (inactive). Moreover, the viability in assay [19] is 65.3%. Also, the fluorescence ratio in [2] was 0.97 (inactive); in assay [5] it was 0.95 (inactive). Also, the results for the inhibition in [3] and in assay [4] were 2.77% (inactive) and 3.75% (inactive), respectively. In addition, in assay [6], the mean signal was 228 (inactive). Further, the log fold change Tl+ flux in [8] is 0.33 (active); in [9], 0.106 (active); in assay [10] it was 0.207 (active); in assay [11] it was 0.0256 (inactive).
Consider `Cc1ccc(O)c([C@H](CCN(C(C)C)C(C)C)c2ccccc2)c1`, for which the parasite load remaining in [19] is 63.7% (inactive). In assay [19], this compound gave a viability of 67.2%. The fluorescence ratio was 1 (inactive) in [2] and 0.97 (inactive) in [5]. Moreover, the inhibition in assay [3] was -4.36% (inactive); in [4], 1.44% (inactive). Besides, in assay [6], the mean signal was 219 (inactive). Besides, the log fold change Tl+ flux in assay [8] is 0.0975 (active); in assay [9] it was 0.136 (active); in assay [10] it was 0.0668 (inactive); in [11] it was 0.0213 (inactive).
